# From PubChem BioAssay (Tox21)
# Several values for one entry are separate records, joined by “and”; a condition that tells them apart may be missing. Identical values can stand only once. Records with an inconclusive call do not appear. Values without a mark were called inactive. Activity calls are given as the source filed them. Calls come from the whole dose curve; as a rule, active = well fitted cell-killing curve with a large enough effect in the repeat runs; inconclusive = weak or mixed curves; inactive = no such curve, though single readings can be large or run the other way.
# Assay: qHTS assay to identify small molecule antagonists of the peroxisome proliferator-activated receptor delta (PPARd) signaling pathway - cell viability counter screen (AID 743213); note: nearly all actives have a fitted effect of over 50% in size
# Settings: PPARd-bla HEK293H viability, CellTiter-Glo luminescence, 17 h; series mostly up to 62 µM; viability change, negative = cytotoxic: at the top concentration
# From the text: U.S. Tox21 Program National Center for Advancing Translational Sciences [NCATS] NIH Chemical Genomics Center [NCGC] U.S. Environmental Protection Agency [EPA] National Institutes of Environmental Health Sciences [NIEHS] National Toxicology Program [NTP] U.S. Food and Drug Administration [FDA] Tox21 Assay Overview: The peroxisome proliferator-activated receptors (PPARs) are lipid-activated transcription factors of the nuclear receptor superfamily with three distinct subtypes namely PPAR alpha, PPAR delta (PPARd) and PPAR gamma. All these subtypes heterodimerizes with Retinoid X receptor (RXR) and have different physiological functions. […] To identify the compounds that inhibit PPAR-delta signaling, GeneBLAzer PPAR delta UAS-bla HEK293H cell line (Invitrogen, Carlsbad, CA, USA) containing a beta-lactamase reporter gene under the control of an Upstream Activator Sequence (UAS) was used to screen the Tox21 compound library. The cytotoxicity of the Tox21 compound library against the PPARd-bla cell line was tested in parallel by measuring the cell viability using CellTiter-Glo assay (Promega, Madison, WI) in the same wells.
# Tox21 Assay Protocol Summary: PPARd-bla cells were dispensed at 3000 cells/5uL/well in 1536-well black wall/clear bottom plates using a Multidrop Combi (Thermo Fisher Scientific, Waltham, MA) dispenser. After the assay plates were incubated at 37 C and 5% CO2 for 5 h, 23 nL of compounds dissolved in DMSO, positive controls or DMSO only was transferred to the assay plate by a Pintool station (Kalypsys, San Diego, CA), followed by addition of 1ul L165041 (300 nM, final concentration in the wells). The assay plates were incubated at 37 C for 17 h, and then 1 uL of LiveBLAzerTM B/G FRET substrate was added using a Bioraptr Flying Reagent Dispenser (FRD) workstation (Beckman Coulter, Indianapolis, IN, USA). The assay plates were incubated at room temperature for 2 h and fluorescence intensity was measured by an Envision plate reader (PerkinElmer, Shelton, CT). For cell viability readout that measures cytotoxicity, 3 ul/well of CellTiter-Glo reagent was added into the assay plates using a Bioraptr FRD. After 30 min incubation at room temperature, the luminescence intensity in the plates was measured using a ViewLux plate reader (PerkinElmer).
# % is set by controls: 0 for no effect and ±100 for the full control effect; potency is the fitted concentration of half-maximal effect.
Compound,Potency,"viability change, negative = cytotoxic"
Cc1ccc([N+](=O)[O-])[c]2c1[O][Hg]2,5.96 µM (active),–
CCOC(=O)CCN(SN(C)C(=O)Oc1cccc2c1OC(C)(C)C2)C(C)C,–,-9.13%
O=C(O)CCCCCCNC1c2ccccc2CCc2ccccc21,–,-1.23%
CCC1(CC)C(=O)N=C(O)NC1=O,–,-33.6%
COC(=O)/C=C(\C)OP(=O)(OC)OC,–,-3.65%
CC(C)N(C(=O)SC/C(Cl)=C/Cl)C(C)C,–,2.75% [at 80.4 µM]
CC(Cc1ccccc1)N(C)Cc1ccco1 (stereo not given),–,0.402%
Brc1cccc(-c2ccccc2)c1,–,-5.73% [at 80.4 µM]
CC(C)Br,–,-0.394%
NC(=O)C(Cl)Cl,–,-6.41%
CC(Cc1ccc2c(c1)OCO2)NO (stereo not given),–,-5.37% [at 80.4 µM]
O=C1C[C@@H]2OCC=C3CN4CC[C@]56c7ccccc7N1[C@H]5[C@H]2[C@H]3C[C@H]46,–,-24.3%
CN,–,11.4% [at 80.4 µM]
O=C(Nc1ccc(F)cc1F)c1cccnc1Oc1cccc(C(F)(F)F)c1,–,-23.6% [at 80.4 µM]
CCCCc1ccccc1,–,1.01%
C#CCC1=C(C)C(OC(=O)C2C(C=C(C)C)C2(C)C)CC1=O (stereo not given),–,-4.06%
O=C(CCCCl)c1ccc(F)cc1,–,10.2%
NC1CCC(CC2CCC(N)CC2)CC1 (stereo not given),–,-12.1%
COP(=S)(NC(C)C)Oc1ccc(C)cc1[N+](=O)[O-] (stereo not given),–,-1.79%
CCCCCCCc1ccc(O)cc1,–,-22.8%

Compound,Potency,"viability change, negative = cytotoxic"
CCCN,–,-1.86% [at 80.4 µM]
[O]=[Cr](=[O])([OH])[O][Cr](=[O])(=[O])[OH],7.83 µM (active) and 21.8 µM (active),–
O=C(NC(=O)c1ccccc1Cl)Nc1ccc(OC(F)(F)F)cc1,–,1.53%
C=CC(=C)C,–,9.78%
C1=CCC=C1,–,0.876%
CC1CN1 (stereo not given),–,-11.6%
CCN(CC)Cc1nccn1-c1ccc([N+](=O)[O-])cc1C(=O)c1ccccc1Cl,–,4.19%
Fc1ccc(C(OCCN2CCN(CCCc3ccccc3)CC2)c2ccc(F)cc2)cc1,26.6 µM (active),–
Oc1cc(Cl)cc(Cl)c1,–,-3.96% [at 80.4 µM]
COc1c2c(cc3c1OCO3)CCN(C)C2,–,-1.4%
Nc1nc(N)c(N)c(N)n1,–,3.09% [at 80.4 µM]
Oc1ccc([C@H]2CNCc3c2ccc(O)c3O)cc1O,–,5.35%
C=CCBr,–,-20.5% [at 80.4 µM]
c1csc(-c2ccc(-c3cccs3)s2)c1,–,8.28%
Cc1c([N+](=O)[O-])cc2c(c1[N+](=O)[O-])C(C)(C)CC2(C)C,–,8.33%
CC1CCCC1,–,0.0372%
O=S(=O)(NS(=O)(=O)C(F)(F)F)C(F)(F)F,–,5.85%
CC(=O)C(Cl)C(=O)N(C)C (stereo not given),–,-3.57%
OCC(Br)CBr (stereo not given),–,17.6% [at 80.4 µM]
N#Cc1ccc(N(CC(N)=O)CC(F)(F)F)cc1C(F)(F)F,–,-25.5%
